{"source": "PubChem BioAssay (NCI)", "note": "“And” between values parts separate entries of the source, which are not always exact repeats. Equal entries are not always repeated. The panel holds about 83,000 compounds, 20% with a hit somewhere; the sample as a whole holds those more often.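 Method: cells in 96-well plates; compound added at one concentration; 48 h incubation; percent growth measured; values under 10 scored active.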 The source made the active and inactive calls.", "data": [{"tested_on": "MDA-MB-468 breast", "test": "NCI-60 one-dose screen, 48 h (100 = growth as untreated, 0 = no growth, -100 = all killed)", "conditions": "10 µM unless noted", "values": [{"smiles": "C=C(C)[C@@H]1CC[C@]2(C(=O)N3CCN(C)CC3)CC[C@]3(C)[C@H](CC[C@@H]4[C@@]5(C)CC[C@H](OCCC#N)C(C)(C)[C@@H]5CC[C@]43C)[C@@H]12", "growth": "69.4% (inactive)"}, {"smiles": "CC(C)N(CCOc1ccc(-c2nc3sccn3c2-c2ccnc(S(C)(=O)=O)n2)cc1)C(C)C", "growth": "9.31% (active)"}, {"smiles": "CCN1C(=S)N(c2ccccc2)C2C1NN=c1s/c(=C3\\C(=O)N(C(C)C)c4ccccc43)c(=O)n12", "note": "(centres undefined)", "growth": "94.5% (inactive)"}, {"smiles": "CCN(CC)CCCNc1cc(OC)cc2cccnc12", "growth": "59% (inactive)"}, {"smiles": "CCOC(=O)c1sc(N)c(C(=O)OCC)c1C", "growth": "59.4% (inactive)"}, {"smiles": "COc1ccc(-c2cc(-c3ccc(N(C)C)cc3)nc(NC(=O)c3ccncc3)n2)cc1", "growth": "75.5% (inactive)"}, {"smiles": "COc1cc2c(cc1[N+](=O)[O-])-c1ccc([N+](=O)[O-])cc1/C2=N\\O", "growth": "49.4% (inactive)"}, {"smiles": "O=C(O)c1c2c(nc3ccccc13)Cc1ccccc1-2", "growth": "128% (inactive) and 89.3% (inactive)"}, {"smiles": "[2H]c1nc(=Nc2cc(NC(=O)C=C)c(N(C)CCN(C)C)cc2OC)[nH]c(-c2cn(C([2H])([2H])[2H])c3ccccc23)c1[2H]", "growth": "-9.46% (active)"}, {"smiles": "O=C(CSc1nccc(Nc2ccc(S(=O)(=O)Nc3ccccn3)cc2)n1)c1ccc(Cl)cc1", "growth": "81.2% (inactive)"}, {"smiles": "Nc1cc(Br)c(-c2nn3c(CCC(=O)c4nc5ccccc5[nH]4)nnc3s2)c(Br)c1", "growth": "91.8% (inactive)"}, {"smiles": "COc1ccc(/C=C/C(=O)/C=C/c2cc3ccccc3[nH]c2=O)cc1", "growth": "43.9% (inactive)"}, {"smiles": "O=C(N/N=C\\c1cc(Cl)ccc1O)c1ccncc1", "growth": "36.9% (inactive)"}, {"smiles": "CC(=O)N[C@@H](CNC(=O)c1cc(NC(=O)c2cc(NC(=O)c3cc(NC(=O)c4nccn4C)cn3C)cn2C)cn1C)CC(=O)Nc1cn(C)c(C(=O)Nc2cc(C(=O)Nc3cc(C(=O)Nc4cc(C(=O)NCCCN(C)CCCNC(=O)c5cccc(C(=O)O)c5)n(C)c4)n(C)c3)n(C)c2)n1", "growth": "71.5% (inactive)"}, {"smiles": "O=C(Nc1ncccc1OCc1ccccc1)NC1CCCCCC1", "growth": "75.5% (inactive)"}, {"smiles": "CCN(CC)c1ccc(/C=C(\\C#N)c2cc3ccccc3[nH]2)cc1", "growth": "47.3% (inactive)"}, {"smiles": "CC(=O)c1sc2sc(C(C)=O)c(C)c2c1C", "growth": "61.4% (inactive)"}, {"smiles": "O=c1[nH]c2ccc(Cl)cc2cc1CSc1ccccc1Nc1nccc(-c2ccc(Cl)cc2)n1", "growth": "93.3% (inactive)"}, {"smiles": "O=S(=O)(O)CCl", "growth": "108% (inactive)"}, {"smiles": "N#Cc1c(-c2ccccc2)nc(SCC2CO2)nc1N1CCOCC1", "note": "(centres undefined)", "growth": "55.9% (inactive)"}, {"smiles": "CO/C=C/C(=O)c1cc2cnc3c(=N)cc(NC(=O)C(C)C)c([nH]1)c23", "growth": "-54.9% (active)"}, {"smiles": "Cc1nn(-c2nc3ccccc3[nH]2)c2c1C(c1ccc(OCc3ccc(F)cc3)cc1)CC(=O)N2", "note": "(centres undefined)", "growth": "65.3% (inactive)"}, {"smiles": "O=C1/C(=C/c2ccc(Br)cc2)COc2ccc(O)c(O)c21", "growth": "-51.8% (active)"}, {"smiles": "CS(=O)(=O)c1ccc(-c2cc(-c3nnc(SCC(=O)Nc4ccc(C(=O)/C=C/c5ccc(Cl)cc5)cc4)n3-c3ccccc3)c3ccccc3n2)cc1", "growth": "93.2% (inactive)"}, {"smiles": "O=Nc1c(O)ccc2ccccc12.O=Nc1c(O)ccc2ccccc12.O=Nc1c([O-])ccc2ccccc12.[Fe+3]", "growth": "106% (inactive)"}, {"smiles": "COc1nc2c(cc1S(=O)(=O)c1ccccc1)CCc1c-2cnn1-c1ccc(Cl)cc1", "growth": "87.6% (inactive)"}, {"smiles": "C/C(=C(/c1ccc(O)cc1)c1ccc(OCCN(C)C)cc1)c1ccc(Cl)cc1", "growth": "22.2% (inactive)"}, {"smiles": "CC1(C(=O)O)NC(C(=O)O)Cc2c1[nH]c1ccccc21", "note": "(centres undefined)", "growth": "113% (inactive)"}, {"smiles": "C=C(OC(C)=O)c1ccccc1", "growth": "103% (inactive)"}, {"smiles": "CCCCCCC/C(=N\\N=C(N)N)c1ccc(O)cc1", "growth": "-79.7% (active)"}, {"smiles": "C=C1C(=O)O[C@H]2[C@H]1CC/C(CNC(=O)c1c[nH]c3ccc(F)cc13)=C\\CC[C@@]1(C)O[C@@H]21", "growth": "-55.8% (active)"}, {"smiles": "O=C1COCCN1c1ccc(NCc2cn(Cc3ccccc3)c3ccccc23)cc1", "growth": "-76% (active)"}, {"smiles": "COc1ccc(-c2cc(=O)c3c(O)cc(O)cc3o2)cc1", "growth": "121% (inactive) and 96.2% (inactive)"}, {"smiles": "O=C(N/N=C/c1ccc(Cl)cc1)c1ccc(C(F)(F)F)nc1Nc1cccc(C(F)(F)F)c1", "growth": "16.7% (inactive)"}, {"smiles": "CC(NNC(C)c1ccccc1)c1ccccc1", "note": "(centres undefined)", "growth": "104% (inactive)"}, {"smiles": "Cc1ccc(NC2=CC(=O)C(=O)c3ccccc32)c(C)c1", "growth": "14.1% (inactive)"}, {"smiles": "Cc1cc(I)nc2ccccc12", "growth": "109% (inactive)"}, {"smiles": "CC[C@H](C)[C@@H](C(=O)OC)n1cc(CNC(=O)[C@@H](Cc2ccccc2)NC(=O)OCc2ccccc2)nn1", "growth": "99% (inactive)"}, {"smiles": "CCOC(=O)c1c(N)sc2cc(O)ccc12", "growth": "131% (inactive)"}]}]}
